Measured values published in the supplement of paper PMC6555819.

Assays:
Test in all cases: PBM binding z-score (relative to random genomic background probes); higher = stronger binding; sequences stand for … in GC…GCGATTGACAGCGTAGAATGAAGG
[1] = tested on: FXR:RXRa (NR concentration 270 nM, RXRa partner concentration 90 nM)
Outline: (§1)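 For binding z-scores, the reference was random background probes on custom Agilent 4×180K protein-binding microarrays. These arrays were incubated 1 h with ligand-free nuclear receptor dimers in PBS pH 7.4, 2% milk, 0.02% Triton X-100, 1 mM DTT, 0.2 mg/mL BSA and 0.4 mg/ml salmon testes DNA. Fluorescence was scanned after antibody detection of each partner (one per run) and regression-normalized.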

[2] = tested on: LXRa:RXRa (NR concentration 270 nM, RXRa partner concentration 90 nM)
Outline: as §1

[3] = tested on: LXRa homodimer (NR concentration 270 nM)
Outline: as §1

[4] = tested on: LXRb:RXRa (NR concentration 270 nM, RXRa partner concentration 90 nM)
Outline: as §1

[5] = tested on: LXRb homodimer (NR concentration 270 nM)
Outline: as §1

[6] = tested on: PPARa:RXRa (NR concentration 270 nM, RXRa partner concentration 90 nM)
Outline: as §1

[7] = tested on: PPARg:RXRa (NR concentration 180 nM, RXRa partner concentration 90 nM)
Outline: as §1

[8] = tested on: PPARg:RXRa 270nM:90nM, anti-RXR (NR concentration 270 nM, RXRa partner concentration 90 nM)
Outline: as §1

[9] = tested on: PPARg:RXRa 30nM:10nM, anti-RXR (NR concentration 30 nM, RXRa partner concentration 10 nM)
Outline: as §1

[10] = tested on: PPARg:RXRa 90nM:30nM, anti-RXR (NR concentration 90 nM, RXRa partner concentration 30 nM)
Outline: as §1

[11] = tested on: PPARg:RXRa DBDmut IVT, anti-RXR (DBD mutation: RXRa K156A/R161A, NR concentration 270 nM, RXRa partner concentration 90 nM)
Outline: as §1

[12] = tested on: PPARg:RXRa IVT, anti-PPARg (NR concentration 270 nM, RXRa partner concentration 90 nM)
Outline: as §1

[13] = tested on: PPARg DBDmut:RXRa IVT, anti-PPARg (DBD mutation: PPARg1 K132A/R137A, NR concentration 270 nM, RXRa partner concentration 90 nM)
Outline: as §1

[14] = tested on: PPARg DBDmut IVT, anti-PPARg (DBD mutation: PPARg1 K132A/R137A, NR concentration 270 nM)
Outline: as §1

[15] = tested on: PPARg homodimer (NR concentration 180 nM)
Outline: as §1

[16] = tested on: PXR:RXRa (NR concentration 270 nM, RXRa partner concentration 90 nM)
Outline: as §1

[17] = tested on: PXR homodimer (NR concentration 270 nM)
Outline: as §1

[18] = tested on: RARa:RXR (NR concentration 270 nM, RXRa partner concentration 90 nM)
Outline: as §1

[19] = tested on: RARa homodimer (NR concentration 270 nM)
Outline: as §1

[20] = tested on: RARb:RXRa (NR concentration 270 nM, RXRa partner concentration 90 nM)
Outline: as §1

In the case of ATCTCTAGGTAACACTCAGTTCAGTGAAGAACGC, the PBM binding z-score [1] was 0.92, the PBM binding z-score [2] was 1.1 and the PBM binding z-score [3] was 0.849. The PBM binding z-score [4] was 0.889, the PBM binding z-score [5] was 1.26 and the PBM binding z-score [6] was 1.07. For the same sequence, the PBM binding z-score [7] was 0.692, the PBM binding z-score [8] was 0.736 and the PBM binding z-score [9] was 0.527. It also gave a PBM binding z-score [10] of 0.515, a PBM binding z-score [11] of 3.97 and a PBM binding z-score [12] of 2.95. For the same sequence, the PBM binding z-score [13] was 1.8, the PBM binding z-score [14] was 2.07 and the PBM binding z-score [15] was 1.13. It also gave a PBM binding z-score [16] of 1.94, a PBM binding z-score [17] of 2.42 and a PBM binding z-score [18] of 1.13. The PBM binding z-score [19] was 1.39 and the PBM binding z-score [20] was 1.06.

In the case of TAGCCGAGGTCATTGGGCCAGTATAGTACGCATC, the PBM binding z-score [1] was 7.32, the PBM binding z-score [2] was 5.83 and the PBM binding z-score [3] was 2.5. For the same sequence, the PBM binding z-score [4] was 5.28, the PBM binding z-score [5] was 1.76 and the PBM binding z-score [6] was 6.2. The PBM binding z-score [7] was 6.77, the PBM binding z-score [8] was 6.15 and the PBM binding z-score [9] was 3.26. The PBM binding z-score [10] was 5.02, the PBM binding z-score [11] was 2.68 and the PBM binding z-score [12] was 4.59. It also gave a PBM binding z-score [13] of -0.49, a PBM binding z-score [14] of 0.82 and a PBM binding z-score [15] of 2.28. It also gave a PBM binding z-score [16] of 5.5, a PBM binding z-score [17] of 2.28 and a PBM binding z-score [18] of 4.87. The PBM binding z-score [19] was 0.0596 and the PBM binding z-score [20] was 4.78.

GCTAGCAAGCCATTTGGGTCACTCAATGACGGGC was tested, and the PBM binding z-score [1] was -0.28, the PBM binding z-score [2] was -0.493 and the PBM binding z-score [3] was -0.817. The PBM binding z-score [4] was -0.134, the PBM binding z-score [5] was -0.898 and the PBM binding z-score [6] was 1.15. It also gave a PBM binding z-score [7] of 0.614, a PBM binding z-score [8] of 0.042 and a PBM binding z-score [9] of -0.634. The PBM binding z-score [10] was -0.546, the PBM binding z-score [11] was 0.501 and the PBM binding z-score [12] was 1.28. For the same sequence, the PBM binding z-score [13] was -0.713, the PBM binding z-score [14] was -0.878 and the PBM binding z-score [15] was -0.494. For the same sequence, the PBM binding z-score [16] was 0.0188, the PBM binding z-score [17] was -0.796 and the PBM binding z-score [18] was 0.479. The PBM binding z-score [19] was -0.835 and the PBM binding z-score [20] was 0.979.

CCTTACGGGTCAATGACAGGTTATAGCATTTGGA showed a PBM binding z-score [1] of 6.33, a PBM binding z-score [2] of 4.45 and a PBM binding z-score [3] of 1.11. For the same sequence, the PBM binding z-score [4] was 3.68, the PBM binding z-score [5] was 0.333 and the PBM binding z-score [6] was 5.07. For the same sequence, the PBM binding z-score [7] was 3.44, the PBM binding z-score [8] was 3.62 and the PBM binding z-score [9] was 1.13. The PBM binding z-score [10] was 2.5, the PBM binding z-score [11] was 2.52 and the PBM binding z-score [12] was 2.91. It also gave a PBM binding z-score [13] of 0.126, a PBM binding z-score [14] of 0.222 and a PBM binding z-score [15] of 4.22. The PBM binding z-score [16] was 3.44, the PBM binding z-score [17] was 0.512 and the PBM binding z-score [18] was 4.2. It also gave a PBM binding z-score [19] of 0.757 and a PBM binding z-score [20] of 3.97.

GCTGCTAGGTCAGGTTGGTCAGCCAACGGGTACG showed a PBM binding z-score [1] of 1.12, a PBM binding z-score [2] of 0.345 and a PBM binding z-score [3] of -0.418. For the same sequence, the PBM binding z-score [4] was 0.336, the PBM binding z-score [5] was -0.341 and the PBM binding z-score [6] was 1.36. For the same sequence, the PBM binding z-score [7] was 0.298, the PBM binding z-score [8] was 1.1 and the PBM binding z-score [9] was -0.412. The PBM binding z-score [10] was 0.115, the PBM binding z-score [11] was 2.43 and the PBM binding z-score [12] was 2.2. It also gave a PBM binding z-score [13] of -1.3, a PBM binding z-score [14] of -1.25 and a PBM binding z-score [15] of 0.608. The PBM binding z-score [16] was 0.00259, the PBM binding z-score [17] was -0.305 and the PBM binding z-score [18] was 0.503. The PBM binding z-score [19] was -0.0936 and the PBM binding z-score [20] was 3.2.

CGAACTAGGTCAGAACAGGACTGTGAAGGATGAT gave a PBM binding z-score [1] of 0.728, a PBM binding z-score [2] of 0.692 and a PBM binding z-score [3] of -0.197. For the same sequence, the PBM binding z-score [4] was 0.252, the PBM binding z-score [5] was -0.415 and the PBM binding z-score [6] was 2.98. The PBM binding z-score [7] was 5.13, the PBM binding z-score [8] was 4.21 and the PBM binding z-score [9] was 1.77. For the same sequence, the PBM binding z-score [10] was 3.09, the PBM binding z-score [11] was 7.08 and the PBM binding z-score [12] was 7.13. It also gave a PBM binding z-score [13] of 0.747, a PBM binding z-score [14] of 0.194 and a PBM binding z-score [15] of 0.61. The PBM binding z-score [16] was 0.118, the PBM binding z-score [17] was -0.184 and the PBM binding z-score [18] was 0.787. The PBM binding z-score [19] was 0.123 and the PBM binding z-score [20] was 2.71.

Work on TAACCTAGGTCAGATCGGGCCAGTATACGCTATA yielded a PBM binding z-score [1] of 2.84, a PBM binding z-score [2] of 2.52 and a PBM binding z-score [3] of 0.693. The PBM binding z-score [4] was 1.64, the PBM binding z-score [5] was 0.561 and the PBM binding z-score [6] was 2.29. It also gave a PBM binding z-score [7] of 1.87, a PBM binding z-score [8] of 2.06 and a PBM binding z-score [9] of 0.906. The PBM binding z-score [10] was 1.62, the PBM binding z-score [11] was 1.82 and the PBM binding z-score [12] was 3.4. It also gave a PBM binding z-score [13] of 0.884, a PBM binding z-score [14] of -0.00517 and a PBM binding z-score [15] of 1.09. It also gave a PBM binding z-score [16] of 1.54, a PBM binding z-score [17] of -0.137 and a PBM binding z-score [18] of 1.38. It also gave a PBM binding z-score [19] of -0.0765 and a PBM binding z-score [20] of 3.32.
